Reference: PubChem BioAssay AID1458 (National Center for Advancing Translational Sciences (NCATS), 2008)
Values joined by “and” are separate entries in the source; they are usually repeats but may differ in a detail not shown here. Equal entries are not always repeated. The campaign covered roughly 210,000 compounds. About 5,900 (2.8%) were called active. Not shown: some 5% with an inconclusive outcome. Calls follow the shape of the dose curve; as a rule, active = well fitted activation curve with a large enough effect; inconclusive = small, poorly fitted or top-dose-only effect; inactive = no such curve, though single readings can be large or run the other way. Many of the other results were omitted from the sample, so actives are more common in it than they were.

Experiment: qHTS Assay for Enhancers of SMN2 Splice Variant Expression; also: nearly all actives have a fitted effect of over 55% in size; as to activity change, positive = activation: % of control where 0% means no effect
Conditions: HEK293 SMN2-luciferase splicing reporter, luminescence, 30-36 h; series mostly up to 46.1 µM; activity change, positive = activation: at the top concentration
In short: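 HEK293 cells carry an SMN2 minigene-luciferase reporter in which exon 7 inclusion puts luciferase in frame. Cells were seeded at 2000 cells/well, attached for 10-12 hours, then exposed to compounds for 30-36 hours at 37C before ONE-Glo luminescence.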
Potency is read from the fitted curve at half-maximal effect.

| Compound | activity change, positive = activation | Potency |
| --- | --- | --- |
| CCOc1ccc(CCNC(=O)c2csc3c2CCCCC3)cc1 | 10.9% (inactive) | – |
| Cc1cc2c(=O)n(C)c(SCC(=O)c3cc4ccccc4o3)nc2s1 | -1.87% (inactive) | – |
| Cc1cccc(OCC(=O)N(Cc2ccc(C(C)C)cc2)Cc2ccco2)c1C | 2.91% (inactive) | – |
| CC(C)c1ccc(C2CC(=O)N3CN(C4CCCCC4)CSC3=C2C#N)cc1 (stereo not given) | -3.71% (inactive) | – |
| COc1cccc2c1cc1c(=O)n(CC(=O)N3CCN(c4ccccc4)CC3)nc(C)n12 | -9.99% (inactive) | – |
| CS(=O)(=O)N(C(=O)NC(=O)NC1CCS(=O)(=O)C1)C1CCCCC1 (stereo not given) | -4.22% (inactive) | – |
| O=C(Nc1cccc(NC(=O)c2ccc(Br)cc2)c1)c1ccccc1 | 1.19% (inactive) | – |
| COc1ccc(-c2nc(CCNC(=O)c3ccc(Br)o3)cs2)cc1 | -57.5% (inactive) | – |
| O=C(CC1Oc2ccccc2NC1=O)NCc1ccc(F)cc1 (stereo not given) | 10.9% (inactive) | – |
| COc1c(C)c2c(c(O)c1C/C=C(\C)CCC(=O)O)C(=O)OC2 | – | 501 nM (active) and 631 nM (active) and 398 nM (active) |
| CCOc1ccccc1NC(=O)c1ccc2c(c1)CCN2S(=O)(=O)c1ccc(C)cc1 | 3.85% (inactive) | – |
| Cn1c(NC(=O)c2ccc3c(c2)OCO3)cc(=O)n(C)c1=O | -6.43% (inactive) | – |
| CCN(CC)S(=O)(=O)c1cc(C(=O)Nc2ccccn2)ccc1C | – | 22.4 µM (active) |
| Cc1ccc(Cl)cc1NC(=O)CCS(=O)(=O)c1ccc(Br)s1 | -15.5% (inactive) | – |
| Cc1ccc(-n2ncc3c(Nc4cccc(C(=O)O)c4)ncnc32)cc1 | – | 14.1 µM (active) and 11.2 µM (active) |
| CC(=O)Nc1ccc(NC(=O)CSc2nnc3c4cc(Br)ccc4n(C)c3n2)cc1 | 3.66% (inactive) | – |
| CCN(CC)S(=O)(=O)c1ccc(C(=O)N=c2sc3cccc(OC)c3n2C)cc1 | -4.59% (inactive) | – |
| COc1ccccc1OCCNC(=O)c1cc([N+](=O)[O-])cc([N+](=O)[O-])c1 | 5.17% (inactive) | – |
| c1c2c(cc3sc(N4CCCCC4)nc13)OCCO2 | – | 0.501 µM (active) |
| COc1ccccc1Cc1nc(-c2ccc(C)cc2)no1 | -16.6% (inactive) | – |
| Cc1cccc(NC(=O)/C=C/c2ccc3c(c2)OCO3)n1 | – | 2.24 µM (active) |
| CSc1ncc(Cl)c(C(=O)Nc2ccc(S(=O)(=O)N3CCCC(C)C3)cc2)n1 (stereo not given) | -9.9% (inactive) | – |
| Cc1ccc(CN(C(=O)COc2ccc(Cl)cc2C)C2CCS(=O)(=O)C2)o1 (stereo not given) | 11.9% (inactive) | – |
| O=C(NCc1ccccc1Cl)c1csc2c1CCCCC2 | 5.72% (inactive) | – |

| Compound | activity change, positive = activation | Potency |
| --- | --- | --- |
| COc1ccccc1-c1nnc(NC(=O)c2ccc3ncsc3c2)o1 | – | 14.1 µM (active) |
| O=C(NCc1cccs1)c1ccc2c(c1)ncn2C1CCCC1 | -4.28% (inactive) | – |
| COc1cccc(C(=O)NC2=NC(c3ccc(N(C)C)cc3)CC(=O)N2)c1 (stereo not given) | -5.38% (inactive) | – |
| O=C(CSCc1ccccc1)N1CCc2ccccc21 | – | 12.6 µM (active) |
| Cc1cnc(NC(=O)C2CCCC2)s1 | – | 14.1 µM (active) |
| CCCc1cc(=O)n2[nH]c(NCc3ccc(CC)cc3)nc2n1 | 5.2% (inactive) | – |
| N=c1oc2ccccc2cc1C(=O)N/N=C/c1ccccc1 | -26.9% (inactive) | – |
| CCOc1ccccc1NC(=O)Cn1c(=O)n(-c2cccc(C)c2)c(=O)c2c1c1cc(OC)ccc1n2C | -0.773% (inactive) | – |
| Cc1cc2nn(-c3ccc(Cl)cc3)nc2cc1NC(=O)C(C)C | -8.91% (inactive) | – |
| COc1cc(OC)cc(-c2nc(=S)n3ccsc3n2)c1 | 3.14% (inactive) | – |
| CC1CCN(c2nc3ccc(C(=O)N4CCN(c5ccccc5)CC4)cc3s2)CC1 | -60.9% (inactive) | – |
| CCNC(=O)CC1C(=O)N(c2ccc(F)cc2)C(=O)N1Cc1ccc(C)cc1 (stereo not given) | -20.3% (inactive) | – |
| CCCCC(CC)CNC(=O)C1CCN(S(=O)(=O)c2cccc3nsnc23)CC1 (stereo not given) | 2.83% (inactive) | – |
| COc1ccc(CCNC(=O)CCCCn2c(=O)c3ccccc3n(Cc3ccccc3)c2=O)cc1OC | 3.78% (inactive) | – |
| CCc1c(C)sc(NC(=O)/C=C/c2ccc3c(c2)OCO3)c1C(=O)OC | -23.9% (inactive) | – |
| COc1ccc(-n2c(C)cc(C(=O)CSc3nnc(-c4cccs4)o3)c2C)cc1 | -65.5% (inactive) | – |
| Cc1noc(C)c1/C=N/Nc1ccc2ccccc2n1 | – | 14.1 µM (active) |
| O=C(/C=C/c1ccco1)Nc1ccc(Oc2ccccc2)cc1 | 14.3% (inactive) | – |
| O=C(/C=C\NCC(=O)c1ccccc1)c1ccccc1 | -5.93% (inactive) | – |
| COc1ccc2nc(NC(=O)c3ccc(Br)s3)sc2c1 | – | 11.2 µM (active) |
| COc1ccccc1CNC(=O)CCCn1c(=O)c2ccccc2n(CC(=O)Nc2ccc(C)cc2Cl)c1=O | 10% (inactive) | – |
| COc1cccc2sc(Nc3nc(C)c(C(C)=O)s3)nc12 | – | 7.94 µM (active) |
| Cc1ccc(NC(=S)Nc2ncccc2C)c(C)c1 | – | 12.6 µM (active) |
| CC(CCCc1ccccc1)NC(=O)c1nn(-c2ccc(Cl)cc2)nc1CO (stereo not given) | -47.2% (inactive) | – |

| Compound | activity change, positive = activation | Potency |
| --- | --- | --- |
| CCn1c(SCC(=O)Nc2nccs2)nnc1-c1ccncc1 | -5.81% (inactive) | – |
| Oc1cccc2ccc(/C=C/c3ccc(Br)s3)nc12 | – | 8.91 µM (active) |
| Fc1cc(F)c2nc(Nc3nc4c(F)cccc4s3)sc2c1 | -20.1% (inactive) | – |
| COc1ccc(-c2csc(-c3c(N)c(C(=O)c4ccc(OC)c(OC)c4)n4ccccc34)n2)cc1 | 3.5% (inactive) | – |
| Cc1n[nH]c(=S)n1/N=C/c1ccc(Br)o1 | 2.13% (inactive) | – |
| COc1ccc(N/N=C2/CCCCC2=O)cc1 | 18.6% (inactive) | – |
| Cc1occc1C(=O)Nc1nnc(-c2ccncc2)s1 | 33.1% (inactive) | – |
| CCOc1ccc(CCNC(=O)c2cc3c(=O)n(C)c4ccccc4c3n2C)cc1 | 14.5% (inactive) | – |
| COc1ccc(NC(=O)NC(C)c2c(-n3cccc3)sc(C)c2C)cc1OC (stereo not given) | -12.4% (inactive) | – |
| COc1cc(OC)cc(C(=O)OCC(=O)Nc2ccc(F)cc2F)c1 | -0.371% (inactive) | – |
| Clc1ccc(Nc2nc(-c3cccs3)cs2)nc1 | – | 14.1 µM (active) |
| Cc1cccc(NC(=O)c2nnn(CC(=O)Nc3ccc(C(C)C)cc3)c2N)c1C | -1.97% (inactive) | – |
| N#Cc1cccc(NC(=O)COC(=O)c2ccccc2C(=O)c2ccc(Cl)c([N+](=O)[O-])c2)c1 | -115% (inactive) | – |
| Cc1ccc(Cl)cc1NC(=O)C1CCCN(c2cnccn2)C1 (stereo not given) | 1.66% (inactive) | – |
| COc1ccccc1Nc1nc(N)nc(N)c1S(=O)(=O)c1ccccc1 | 10.2% (inactive) | – |
| CCOC(=O)CSc1nc2ccc(C)cc2[nH]1 | -0.138% (inactive) | – |
| Nc1ccccc1N | – | 11.2 µM (active) |
| CCC(=O)N1N=C(c2ccc(OC)cc2)CC1c1cn(-c2ccccc2)nc1-c1cccs1 (stereo not given) | -8.72% (inactive) | – |
| CCOC(=O)c1nn(-c2cccc(C)c2)cc1C(=O)c1ccccc1 | – | 10 µM (active) |
| CCCCn1c(CNC(=O)C23CC4CC(CC(C4)C2)C3)nnc1SCC(=O)Nc1ccc(C)cc1 | 5.94% (inactive) | – |
| O=C(Nc1nc(-c2ccncc2)cs1)C1COc2ccccc2O1 (stereo not given) | 14.3% (inactive) | – |
| CCOC(=O)c1c(NC(=O)c2ccc(N3CCOCC3)c([N+](=O)[O-])c2)sc(C)c1C | -0.319% (inactive) | – |
